Assay outcomes as filed in PubChem.
Shown are actives, neighbours in structure and some others; about 3.1% of the full set was active somewhere.
Anthrax LF inh2 = Bacillus anthracis LF protease inhibitors, primary screen, biochemical, multiplex microsphere, MLPCN library. Lethal factor (Bacillus anthracis), P15917. multiplex microsphere protease cleavage assay. inhibition, % at 10 µM. 360,000 compounds, 0.12% hits; further: plate controls were buffer without enzyme for full effect and enzyme alone for no effect
BoNT-F LC inh = BoNT/F light chain protease inhibitors, primary screen, biochemical, flow cytometry, MLPCN library; inhibition, % at 10 µM; Multiplex microsphere protease cleavage assay; Botulinum neurotoxin type F light chain protease (Clostridium botulinum); AID 588497, 2011; 360,000 compounds, 0.22% hits; in the data active means inhibition above about 35%, passing the limit was not always enough; inconclusive means no clear call, values can overlap the other calls; further: plate controls were buffer without enzyme for full effect and enzyme alone for no effect
Bead autofluor = flagged as autofluorescent in microsphere protease counterscreen | fluorescence intensity (test concentration not listed) | compound autofluorescence counterscreen, microsphere flow cytometry; active compounds read high | 360,000 compounds, 3.1% hits; in the data active means fluorescence intensity above about 16000; inconclusive means no clear call, values can overlap the other calls
BoNT-A LC inh2 = BoNT/A light chain protease inhibitors, primary screen, biochemical, flow cytometry, MLPCN library | Botulinum neurotoxin type A light chain protease (Clostridium botulinum A str. ATCC 3502) | multiplex microsphere protease substrate cleavage | inhibition, % at 10 µM | 360,000 compounds, 0.17% hits | AID 588499, 2011; further: plate controls were buffer without enzyme for full effect and enzyme alone for no effect
SSB-PriA inh = inhibitors of Klebsiella pneumoniae PriA binding to SSB C-terminal tail, primary screen, biochemical, AlphaScreen; PriA–SSB C-terminal tail interaction (Klebsiella pneumoniae); AlphaScreen SSBct-PriA binding, biotinylated peptide; inhibition, % at 33 µM; 430,000 compounds, 0.6% hits; AID 1272365, 2023; in the data active means inhibition mostly above about 37%, no sharp cut-off; inactive means mostly below about 20%;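 further: plate controls were negative control peptide for no effect and reference peptide for full effect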
* = called active by the depositor; ? = inconclusive; . = no result given; ! = not active in a repeat. Unless noted, no stated cut-off is given here; in the data, active means inhibition above about 30%; inconclusive means no clear call, values can overlap the other calls; inactive means below that.

SMILES	Anthrax LF inh2	BoNT-F LC inh	Bead autofluor	BoNT-A LC inh2	SSB-PriA inh
Cc1cccc(NC(=O)CCCCC(=O)O)n1	.	.	.	.	-9
COc1ccc(N=C2SC(CC(=O)Nc3ccc(OC)cc3OC)C(=O)N2C)cc1 (stereo unspecified)	-2	5	20859*	3	10
COc1ccc(S(=O)(=O)N2CCN(c3ncnc4c3nnn4-c3cccc(F)c3)CC2)cc1C	.	.	.	.	1
CN1CCN(S(=O)(=O)c2cccc(Cl)c2)CC1	.	.	.	.	10
O=C(O)/C(=C/c1ccco1)NC(=O)c1ccccc1	0	3	2050	0	-11
COc1ccc(N(C(=O)c2cccc([N+](=O)[O-])c2)S(=O)(=O)c2ccc3c(c2)n(C)c(=O)n3C)cc1	-5	0	16542*	?	-21
CCC(C)c1ccccc1NC(=O)c1cccnc1 (stereo unspecified)	-5	-3	23335*	-2	-3
COCCNC(=O)c1ccc(CS(=O)(=O)c2ccc(C)cc2)o1	-3	-2	22139*	-1	-12
CC(=O)c1nnn(-c2nc(N3CCCC3)nc(N(c3ccccc3)c3ccccc3)n2)c1C	-2	-6	23099*	-2	-5
O=C(Nc1ccccc1-c1cn2ccccc2n1)c1cc2ccccc2o1	.	.	.	.	-7
O=C(Cn1cnc2c(-c3ccc(Cl)cc3)csc2c1=O)NCc1ccco1	.	.	.	.	-1
CS(=O)(=O)c1ccc(N2CCOCC2)c(S(C)(=O)=O)c1	1	0	20225*	0	-19
COc1ccc(S(=O)(=O)Nc2ccc3c(c2)CN(C(C)=O)CC3)cc1OC	.	.	.	.	-9
Cc1ccc2nc(SCC(=O)c3cc(C)n(C)c3C)[nH]c2c1	-4	2	2270	0	4
Cc1cc(OCCCCN2C(=O)NC(C)(C)C2=O)cc(C)c1Cl	-2	0	23207*	0	-21
Cc1cccc2sc(N(CCCN(C)C)C(=O)c3cccc(C(F)(F)F)c3)nc12	.	.	.	.	-11
CCCCCCOC(=O)C(C#N)c1nc2ccccc2nc1N1CCOCC1 (stereo unspecified)	-5	1	19713*	2	-17
CC(=O)c1cccc(NC(=O)NCCc2c[nH]c3ccccc23)c1	-3	?	3867	1	2
CCSc1ccccc1C(=O)N1CCCC1	-1	-6	23440*	-2	-1
COC(F)(C(=O)Nc1ccc2c(c1)C(=O)NC2=O)C(F)(F)F (stereo unspecified)	3	2	22859*	1	-13
Cc1cc(C)n(CC(=O)Nc2cccc(Cl)c2C)c(=O)c1C#N	.	.	.	.	-8
Cc1ccc(-c2nn(-c3cc(N4CCNCC4)ccc3[N+](=O)[O-])c(=O)c3ccccc23)cc1	-4	-18	2079	1	31
COc1cc(S(=O)(=O)N(Cc2ccccc2)CC2CCCO2)ccc1-n1cnnn1 (stereo unspecified)	-3	0	4500	-1	-2
CC(C)S(=O)(=O)c1cccc(C(=O)Nc2cccc3ccccc23)c1	.	.	.	.	-2
COc1ccc(NC(=O)NS(=O)(=O)c2ccc(C)cc2)cn1	4	17	2714	2	6
SMILES	Anthrax LF inh2	BoNT-F LC inh	Bead autofluor	BoNT-A LC inh2	SSB-PriA inh
O=C1c2cccnc2C(O)N1Cc1ccc(F)cc1 (stereo unspecified)	-5	1	23014*	0	-7
CCN(CC)CCN(C(=O)c1cc2ccccc2cc1OC)c1nc2ccc(F)cc2s1	-4	-2	4093	1	47*!
O=[N+]([O-])c1ccc(-[n+]2nc(-c3ccccc3)nn2-c2ccc(I)cc2)cc1	.	.	.	.	155*
Cc1ccc(C(=O)Nc2ncc(Cc3ccccc3)s2)o1	-1	-3	24322*	-1	11
O=C(Nc1ccc(Cl)cc1)N1CCN(c2ccc3nnc(-c4ccc(F)cc4)n3n2)CC1	-5	-8	17296*	-3	0
COc1ccc2c(C)cc(SCC(=O)c3ccc(Oc4ccccc4)cc3)nc2c1	.	.	.	.	-8
Cc1cc(C)n(CCc2nc(-c3cccs3)cs2)n1	-1	-17	2263	0	-20
CC(=O)Nc1ccc(NC(=O)CSc2nccn2Cc2ccc(Cl)cc2)cc1	-5	1	6092	-3	1
COc1ccccc1C1(CC(=O)N2CCCCC2)CCOC(C(C)C)C1 (stereo unspecified)	3	-2	16312*	0	-9
CC(C(N)=O)N1C(=O)c2cccc3cccc1c23 (stereo unspecified)	-1	-4	23424*	1	7
CCOc1ccc2nc(NC(=O)C3(C)CC3(Br)Br)sc2c1 (stereo unspecified)	36*	?	3937	-2	3
CSc1ncc(Cl)c(C(=O)Nc2cccc(Cl)c2C)n1	.	.	.	.	-8
COc1ccc(NC(=O)c2[nH]c(C)c(C(C)=O)c2C)cc1	-3	-4	4240	-2	6
O=C1C=C(Nc2ccc(O)cc2)CC(c2ccco2)C1 (stereo unspecified)	-4	-9	23693*	?	7
CCOc1ccc(Nc2ccc(S(=O)(=O)N3CCOCC3)cc2[N+](=O)[O-])cc1	1	0	2827	0	.
CCCn1nc2ccccc2c1P(=N)(N1CCOCC1)N1CCOCC1	2	1	20501*	?	-11
O=C(CSCc1ccc(F)cc1)N1CCN(c2ccc(F)cc2)CC1	-1	2	10897	1	-1
O=C(COC(=O)C1(c2ccccc2F)CCCC1)NC1CCS(=O)(=O)C1 (stereo unspecified)	-2	-4	?	1	8
CC1(C)CC(=O)C2=C(C1)N(Cc1ccccc1)C(=O)C2(NC(=O)C(C)(C)C)C(F)(F)F (stereo unspecified)	-2	-5	24235*	-2	-5
COc1ccc(OCCC(=O)OCc2c(C)noc2C)cc1	-1	-8	3556	0	-24
O=C(Nc1cc(C(=O)N2CCCC2)ccc1N1CCCC1)c1ccccc1F	0	-2	9877	0	10
O=C(O)CCCCCNC(=O)CCn1nnc2ccccc2c1=O	-2	6	21187*	?	-9
CCCCCc1c(C)nc(NCc2ccccc2)[nH]c1=O	-14	10	20180*	?	2
O=C(CCN1CCN(c2ccccc2)CC1)c1ccc(Br)cc1	12	11	3703	1	4
C=C1CC[C@@]2(O)[C@H]3Cc4ccc(O)c5c4[C@@]2(CCN3CC2CC2)[C@H]1O5	0	-3	5757	0	41*
SMILES	Anthrax LF inh2	BoNT-F LC inh	Bead autofluor	BoNT-A LC inh2	SSB-PriA inh
COc1ccc(-c2csc3nc[nH]c(=O)c23)cc1OC	6	-2	3054	3	0
O=C(c1ccc2c(=O)n(-c3ccccc3)c(=O)[nH]c2c1)N1CCN(c2ccc(F)cc2)CC1	-11	1	5921	0	-1
CN(C)CCN(C(=O)c1ccc2ncsc2c1)c1nc2cc3c(cc2s1)OCO3	.	.	.	.	1
O=C(NC[C@@H](O)Cc1ccccc1)c1ccc(OC(F)(F)F)cc1	.	.	.	.	-12
Cc1ccc(S(=O)(=O)N2CC3(C)CN(S(=O)(=O)c4ccc(C)cc4)CC(C)(C2)C3=O)cc1	-3	3	22149*	3	-17
O=C(/C=C/c1ccc(F)cc1)NCCC1=CCCCC1	-2	-7	23985*	-1	7
CCOC(=O)c1ccc(NC(=O)C2CN(C(=O)c3ccc4c(c3)OCO4)C2)cc1	.	.	.	.	-5
Cc1ccc(N=Nc2cc(C)ccc2N)cc1	1	-10	5537	0	93*
O=C(c1ccc(Br)s1)N1CCN(c2ncccn2)CC1	2	0	23389*	2	-1
CCCC1Oc2ccccc2C(=O)N(CC(=O)c2ccc(F)cc2)C1=O (stereo unspecified)	.	.	.	.	54*
Cc1ccnc(Nc2ccc(NCCNC(=O)Nc3cccc(C(F)(F)F)c3)nn2)c1	.	.	.	.	32*
